# Records with an inconclusive call do not appear. Active and inactive are the calls of the source. Unless noted, calls follow the shape of the dose curve; as a rule, active = well fitted curve in the direction sought with a large enough effect; inconclusive = small, poorly fitted or top-dose-only effect, or another doubt; inactive = no such curve, though single readings can be large; an effect the other way counts as inactive or inconclusive. *1 amine or outer side, *2 acyl side, *3 side chain or, on linkers, in order; H or OH if unused. Where a SMILES comes first, the peptide text is derived from it. Non-standard residues stand in square brackets, D forms with d. Residues, ends and D or L forms follow the SMILES beside them. Bridges are numbered along the chain shown (N, C = ends). Roman numbers before positions name the chains, in order. [ ]: non-standard residue; d: D form. ξ: configuration not given here. Actinocin(9to1) = Cc1c2oc3c(C)ccc(C(=O)[*:1])c3nc-2c(C(=O)[*:2])c(N)c1=O; Orn = NCCC[C@H](N)C(=O)O; ξNMeV = CNC(C(=O)O)C(C)C; ξV = CC(C)C(N)C(=O)O; Sar = CNCC(=O)O
# Experiments:
# [1] = Identifying Small Molecule Inhibitors of Pancreatic Cancer Stem Cells (A2780, Spheroid) (AID 1259357); conditions: Potency: A2780 spheroid viability;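 also: compound exposure lasted 48 h before the ATP luminescence read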; also: potency is read from the fitted curve at half-maximal effect
# Summary of the method: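 Adherent (2D) versus sphere (3D) formats; spheres generated 14 d in SCM beforehand. Compound transferred by pin tool after 4 h, 48 h incubation, CellTiter-Glo endpoint.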
# [2] = Identifying Small Molecule Inhibitors of Pancreatic Cancer Stem Cells (Panc1, Spheroid) (AID 1259359);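 also: potency is read from the fitted curve at half-maximal effect; compound exposure lasted 48 h before reading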
# Summary of the method: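 Cytotoxicity read by CellTiter-Glo luminescence after 48 h compound exposure at 37C; percent activity scaled between DMSO-treated cells and cell-free wells. Spheroid formats used cells pre-formed 14 days in stem cell media on hydrogel.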
# [3] = Identifying Small Molecule Inhibitors of Pancreatic Cancer Stem Cells (A278, Adherent) (AID 1259361); also: nearly all actives have a fitted effect of over 35% in size
# Summary of the method: (§1)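 Luminescent ATP readout (CellTiter-Glo) quantifies surviving cells after a 48 h drug incubation. Normalization uses DMSO wells as no inhibition and media-only wells as full inhibition; bortezomib served as positive control.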
# [4] = qHTS assay to identify small molecule inhibitors of chordoma cells - UCH-2 (AID 1259356); also: potency is read from the fitted curve at half-maximal effect
# [5] = Identifying Small Molecule Inhibitors of Pancreatic Cancer Stem Cells (SN12C, Adherent) (AID 1259358);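 also: cell survival measured after 48 h of compound exposure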; also: potency is read from the fitted curve at half-maximal effect
# Summary of the method: as §1
# [6] = qHTS profiling of the MIPE4 collection as inhibitors of Plasmodium falciparum (3D7) proliferation (AID 743344; call rule not given here;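 also: scaled between DMSO vehicle wells and 0.29 µM artemisinin as full inhibition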); conditions: P. falciparum 3D7 in erythrocytes, SYBR Green DNA fluorescence, 72 h; at 28.5 µM (top of the series) unless noted
# Summary of the method: (§2)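 Parasite DNA was quantified by SYBR Green I fluorescence (ex 485, em 535 nm) after overnight lysis in saponin/Triton buffer at room temperature. Cultures at 0.3% parasitemia and 2.5% hematocrit were first exposed to compound for 72 h at 37 C; signals were normalised to artemisinin (0.29 uM) and vehicle wells.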
# [7] = qHTS profiling of the MIPE4 collection as inhibitors of Plasmodium falciparum (DD2) proliferation (AID 743345; call rule not given here); conditions: P. falciparum Dd2 in erythrocytes, SYBR Green DNA, 72 h; at 28.5 µM (top of the series) unless noted
# Summary of the method: as §2
# [8] = qHTS profiling of the MIPE4 collection as inhibitors of Plasmodium falciparum (DD2) proliferation (Rep 2) (AID 743346; call rule not given here); conditions: P. falciparum Dd2 in erythrocytes, SYBR Green DNA, 72 h; at 28.5 µM (top of the series) unless noted
# Summary of the method: as §2
# [9] = qHTS profiling of the MIPE4 collection as inhibitors of Plasmodium falciparum (HB3) proliferation (AID 743347; call rule not given here;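 also: plate controls were DMSO vehicle wells for no effect and artemisinin wells for full effect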); conditions: P. falciparum HB3 in erythrocytes, SYBR Green DNA, 72 h; at 28.5 µM (top of the series) unless noted
# Summary of the method: as §2
smiles,measurement,setting,value
CC[C@@H](C(=O)O)C1CC[C@H](C)C([C@@H](C)[C@H](O)[C@H](C)C(=O)[C@H](CC)C2O[C@]3(C=C[C@@H](O)[C@]4(CC[C@@](C)(C5CC[C@](O)(CC)[C@H](C)O5)O4)O3)[C@H](C)C[C@@H]2C)O1 (some centres not stated),Potency,[1],0.0332 µM (active)
same,Potency,[2],14.8 µM (active)
same,IC50 (viability decrease),[3],0.0743 µM (active)
CC[C@@H](C(=O)[C@@H](C)[C@@H](O)[C@H](C)CCc1ccc(C)c(O)c1C(=O)O)[C@H]1O[C@](CC)([C@H]2CC[C@](O)(CC)[C@H](C)O2)C[C@@H]1C,Potency,[4],inactive
CNC1CCN(C(Cc2cccc(-c3ccncc3)c2)C(=O)c2sc3c(F)ccc(F)c3c2Cl)CC1 (configuration not stated),Potency,[1],inactive
same,Potency,[5],26.4 µM (active)
C[C@H](CCC(=O)O)[C@H]1CC[C@H]2[C@@H]3[C@H](O)C[C@@H]4C[C@H](O)CC[C@]4(C)[C@H]3CC[C@]12C,Potency,[4],inactive
Nc1c(Br)cc(Br)cc1CNC1CCC(O)CC1 (configuration not stated),Potency,[4],inactive
CCC1(O)CC2CN(CCc3c([nH]c4ccccc34)[C@@](C(=O)OC)(c3cc4c(cc3OC)N(C=O)[C@H]3[C@](O)(C(=O)OC)[C@H](OC(C)=O)[C@]5(CC)C=CCN6CC[C@]43[C@@H]65)C2)C1 (some centres not stated),Potency,[5],1.18 µM (active)
same,IC50 (viability decrease),[3],0.418 µM (active)
CCC1(Cc2ccc(N)cc2)CCC(=O)NC1=O (configuration not stated),Potency,[1],inactive
same,Potency,[5],inactive
same,IC50 (viability decrease),[3],inactive
C[C@H]1C[C@H]2[C@@H]3CCC4=CC(=O)C=C[C@]4(C)[C@@]3(F)[C@@H](O)C[C@]2(C)[C@@]1(O)C(=O)CO,Potency,[4],inactive
CN(C)CCCN1c2ccccc2C(C)(C)c2ccccc21,Potency,[4],inactive
CC(=O)OCC(=O)[C@@]1(O)CC[C@H]2[C@@H]3C[C@H](C)C4=CC(=O)C=C[C@]4(C)[C@H]3[C@@H](O)C[C@@]21C,Potency,[4],inactive
O=S(=O)(O)c1ccc2c(N=Nc3ccc(S(=O)(=O)O)c4ccccc34)c(O)c(S(=O)(=O)O)cc2c1,Potency,[4],inactive
CCCCC/C=C\C/C=C\CCCCCCCC(=O)O,Potency,[4],inactive
CCC(=O)NCCC1CCc2ccc3c(c21)CCO3 (configuration not stated),Potency,[4],inactive
CC(C)C[C@@H]1NC(=O)[C@H](CCCN)NC(=O)[C@H](C(C)C)NC(=O)[C@@H]2CCCN2C(=O)[C@@H](Cc2ccccc2)NC(=O)[C@H](CC(C)C)NC(=O)[C@H](CCCN)NC(=O)[C@H](C(C)C)NC(=O)[C@@H]2CCCN2C(=O)[C@@H](Cc2ccccc2)NC1=O (cyclo(V[Orn]L[dF]PV[Orn]L[dF]P)),"parasite growth, % of DMSO control",[6],6.95%
same,"parasite growth remaining, % of DMSO control (lower = more inhibition)",[7],5.43%
same,"parasite growth, % of control (lower = inhibition)",[8],6.21%
same,"growth, % of control",[9],4.03%
same,Potency,[4],8.2 µM (active)
CC(=O)O[C@]1(C(C)=O)CC[C@H]2[C@@H]3CCC4=CC(=O)CC[C@]4(C)[C@@]3(F)[C@@H](O)C[C@@]21C,Potency,[4],inactive
O=C(O)C1CCCN1 (configuration not stated),Potency,[4],inactive
C[C@@H]1CCN(C(=O)CC#N)C[C@@H]1N(C)c1ncnc2[nH]ccc12,"parasite growth, % of DMSO control",[6],84%
same,"parasite growth remaining, % of DMSO control (lower = more inhibition)",[7],103%
same,"parasite growth, % of control (lower = inhibition)",[8],78.4%
same,"growth, % of control",[9],96.8%
same,Potency,[1],inactive
same,Potency,[5],inactive
same,IC50 (viability decrease),[3],inactive
O=c1cc(C2=CC=CC3Sc4ccccc4SC23)oc(N2CCOCC2)c1 (configuration not stated),Potency,[5],inactive
O=C(O)c1cc(=O)c2c3nc4ccccc4oc-3cc(=O)c2[nH]1,Potency,[4],inactive
NC(=O)Nc1cc(-c2ccc(CN3CCOCC3)c(F)c2)sc1C(=O)N[C@H]1CCCNC1,Potency,[1],20.9 µM (active)
same,Potency,[5],0.833 µM (active)
same,Potency,[2],9.35 µM (active)
same,IC50 (viability decrease),[3],0.526 µM (active)
C=C1C(=CC=C2CCC[C@@]3(C)[C@@H]2CC[C@H]3[C@H](C)CCCC(C)C)C[C@@H](O)C[C@@H]1O,"parasite growth, % of DMSO control",[6],22.5%
same,"parasite growth remaining, % of DMSO control (lower = more inhibition)",[7],65.2%
same,"parasite growth, % of control (lower = inhibition)",[8],29.8%
same,"growth, % of control",[9],19.8%
same,Potency,[4],inactive
CCCCCCCCCCCCCC[n+]1ccc(C)cc1,Potency,[4],25.9 µM (active)
CN(NC(=O)CC(=O)NN(C)C(=S)c1ccccc1)C(=S)c1ccccc1,Potency,[5],inactive
same,Potency,[2],0.0033 µM (active)
"Cc1c2oc3c(C)ccc(C(=O)N[C@@H]4C(=O)NC(C(C)C)C(=O)N5CCC[C@H]5C(=O)N(C)CC(=O)N(C)C(C(C)C)C(=O)O[C@@H]4C)c3nc-2c(C(=O)N[C@@H]2C(=O)NC(C(C)C)C(=O)N3CCC[C@H]3C(=O)N(C)CC(=O)N(C)C(C(C)C)C(=O)O[C@@H]2C)c(N)c1=O (some centres not stated) (I: T[ξV]P[Sar][ξNMeV] / II: T[ξV]P[Sar][ξNMeV]; ester I:1-I:C, II:1-II:C; linker I:N-II:N via Actinocin(9to1))",Potency,[2],0.0047 µM (active)
CC(=O)N[C@@H](CC(=O)N[C@@H](CCC(=O)O)C(=O)O)C(=O)O,Potency,[4],inactive
CC(=O)N(CC(C)C(=O)O)c1c(I)cc(I)c(N)c1I (configuration not stated),Potency,[4],inactive
COC(=O)C1=C(C)NC(C)=C(C(=O)OCCCN2CCC(c3ccccc3)(c3ccccc3)CC2)[C@H]1c1cccc([N+](=O)[O-])c1,Potency,[1],inactive
same,IC50 (viability decrease),[3],26.4 µM (active)
CO[C@H](C(=O)[C@@H](O)[C@@H](C)O)C1Cc2cc3cc(O[C@H]4C[C@@H](O[C@H]5C[C@@H](O)[C@H](O)[C@@H](C)O5)[C@@H](O)[C@@H](C)O4)c(C)c(O)c3c(O)c2C(=O)[C@H]1O[C@H]1C[C@@H](O[C@H]2C[C@@H](O[C@H]3C[C@](C)(O)[C@H](O)[C@@H](C)O3)[C@H](O)[C@@H](C)O2)[C@H](O)[C@@H](C)O1 (some centres not stated),Potency,[4],inactive
CCCC(=O)O[C@]1(C(=O)CCl)[C@H](C)C[C@@H]2[C@H]3CCC4=CC(=O)C=C[C@]4(C)[C@@]3(F)C(=O)C[C@@]21C,"parasite growth, % of DMSO control",[6],7.36%
same,"parasite growth remaining, % of DMSO control (lower = more inhibition)",[7],7.93%
same,"parasite growth, % of control (lower = inhibition)",[8],32.4%
same,"growth, % of control",[9],7.79%
same,Potency,[4],inactive
CCOc1cc2ncc(C#N)c(Nc3ccc(OCc4ccccn4)c(Cl)c3)c2cc1NC(=O)/C=C/CN(C)C,Potency,[5],0.418 µM (active)
same,IC50 (viability decrease),[3],1.18 µM (active)
CC(NC(=O)Cc1cc(F)cc(F)c1)C(=O)NC(C(=O)OC(C)(C)C)c1ccccc1 (configuration not stated),Potency,[5],inactive
same,IC50 (viability decrease),[3],inactive
CC(C)N=c1cc2n(-c3ccc(Cl)cc3)c3ccccc3nc-2cc1Nc1ccc(Cl)cc1,"parasite growth, % of DMSO control",[6],10.9%
same,"parasite growth remaining, % of DMSO control (lower = more inhibition)",[7],7.22%
same,"parasite growth, % of control (lower = inhibition)",[8],166%
same,"growth, % of control",[9],47.5%
same,Potency,[4],inactive
